# Compound activity: PubChem, National Center for Advancing Translational Sciences (NCATS)
# SW480 rereplic: inducers of DNA re-replication in SW480 colon cancer cells | SW480 DNA re-replication, Hoechst DNA content imaging, 48 h | Potency, µM (titrated, usually from 46.1 µM), inactives show at the top dose re-replication activation, usual class: activators | hit rate 1.8% among 340,000 | AID 624297; also: potency is read from the fitted curve at half-maximal effect; % of control where 0% means no effect; nearly all actives have a fitted effect of over 55% in size
#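 Hoechst fluorescence of nuclei (405 nm excitation, 500-530 nm emission) measured by plate-scanning imager after 48 hr compound exposure at 37 C; re-replication scored as increased number of nuclei with elevated intensity.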
# uPA surface inh: inhibitors of cell surface uPA generation; cell surface uPA generation assay, qHTS; Potency, µM (doses to about 38.3 µM), without a hit: top-dose activity change, negative = inhibition, usual class: inhibitors; hit rate 0.31% among 330,000; active = well fitted inhibition curve with a large enough effect; inconclusive = small, poorly fitted or top-dose-only effect; inactive = no such curve, though single readings can be large or run the other way; tested in mouse RAW 264.7 cells; also: potency is read from the fitted curve at half-maximal effect; % is scaled to controls: 0 for no effect and ±100 for the full control effect; nearly all actives have a fitted effect of over 55% in size
# MCF10A rereplic: inducers of DNA re-replication in MCF 10A breast cells | MCF 10A DNA re-replication, Hoechst nuclear intensity, 48 h | hit rate 2.9% among 350,000 | AID 624296 | Potency, µM (top dose mostly 46.1 µM), without a hit: at the top dose activity, positive = re-replication, actives largely listed as activators; also: potency is read from the fitted curve at half-maximal effect; % of control where 0% means no effect; nearly all actives have a fitted effect of over 50% in size
# Giardia kill: kills Giardia lamblia; AID 540267; activity change, % at 7.66 µM, hits read low; hit rate 0.15% among 340,000; Giardia lamblia trophozoite viability; in the data active = activity change below about -80%; inconclusive = between about -30% and that limit;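 also: parasites exposed to compound for two days anaerobically before the ATP read; % is scaled to controls: 0 for no effect and ±100 for the full control effect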
#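 Killing of trophozoites was scored by loss of ATP luminescence after a 48 hrs anaerobic exposure to compounds at 37 deg C, using 100 cells per well.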
# Active calls of the source: *; ? = inconclusive; nt = no result shown; [ ] = remark or other dose. Hits are enriched below; roughly 4.3% of the tested compounds scored in any of these assays. Unless noted, calls follow the shape of the dose curve; as a rule, active = well fitted activation curve with a large enough effect; inconclusive = small, poorly fitted or top-dose-only effect; inactive = no such curve, though single readings can be large or run the other way.
SMILES,SW480 rereplic,uPA surface inh,MCF10A rereplic,Giardia kill
CC1(C)Cc2c(sc(NC(=O)c3ccc(C(=O)c4ccccc4)cc3)c2C(N)=O)C(C)(C)N1,21µM*,-2%,23µM*,8
COc1cc(NC(=O)c2ccccc2)ccc1NC(=O)c1cc2ccccc2o1,6%,-2%,?,-19
COc1ccc(C(=O)NC(=S)N2CCOCC2)cc1OC,-1%,12%,1%,44
O=C(c1ccco1)N1CCN(C(=O)c2ccco2)C1=S,5.8µM*,0%,2.6µM*,-4
CCCn1c(SCC(=O)Nc2ccccc2OC)nnc1-c1ccco1,9.2µM*,-2%,6.5µM*,-10
Cc1ccc(-n2cc(-c3ccccc3)c3c(N4CCOCC4)ncnc32)cc1,?,0%,18µM*,-7
O=C(CCN1C(=O)NC2(CCCC2)C1=O)Nc1ccc(-c2nc3ccccc3s2)cc1,16µM*,-6%,23µM*,6
O=C(Cc1ccccc1)NCC(=O)N/N=C/c1ccc([N+](=O)[O-])s1,15µM*,-13%,5%,-22
COc1ccc(C2=CC(c3cc(OC)c(OC)c(OC)c3)NC(=S)N2)cc1 (configuration not stated),18µM*,-3%,?,-3
CCN(CC)S(=O)(=O)c1ccc(C(=O)/C=C/c2ccc(-c3ccc([N+](=O)[O-])cc3)o2)cc1,-7%,11%,-3%,-4
Nc1cc2c(cc1C(=O)c1cccc(Br)c1)OCCO2,?,-5%,21µM*,-10
O=C(CN1C(=O)C(=O)N(Cc2ccccc2)C1=O)Nc1ccc(OC(F)F)cc1,-3%,7%,2%,-20
O=C(NCCc1ccccc1)c1ccc(NC(=O)C2CCCC2)cc1,4%,-5%,?,8
COC(=O)c1ccc(NC(=O)CSCc2ccccc2)cc1,-14%,2%,3%,-5
Cc1ccc(CNC(=O)[C@]2(C(F)(F)F)C[C@H](CCc3ccccc3)CCCO2)o1,nt,nt,nt,7
COC(=O)c1ccc(C(=O)NC2CCCc3c2cnn3-c2ccccc2F)nc1 (configuration not stated),18µM*,?,15µM*,2
O=C(C1CCC(CNS(=O)(=O)c2cccs2)CC1)N1CCN(c2ccc(F)cc2)CC1 (configuration not stated),26%,-8%,16µM*,-24
CN(C)c1ccc(/C=C/c2nc3ccccc3s2)cc1,9.2µM*,-13%,?,?
Cc1ccc2nc(Cl)c3cc(C(=O)N(CCN(C)C)Cc4ccco4)sc3c2c1,?,-3%,16µM*,13
CCCCn1c(NC(=O)c2ccc(Br)o2)c(S(=O)(=O)c2ccccc2)c2nc3ccccc3nc21,?,nt,18µM*,-9
CC(=O)c1cccc(S(=O)(=O)N2CCn3cccc3C2C)c1 (configuration not stated),-9%,-13%,-11%,3
COc1ccccc1/C=C/c1nc(C#N)c(N(C)C)o1,?,14%,23µM*,10
CCN1CCN(CCCNC(=O)c2ccc(/C=C3/Sc4ccccc4N(Cc4ccccc4F)C3=O)cc2)CC1,16µM*,-8%,15µM*,29
Cc1ccc(N2CC(C(=O)Nc3nc4ccc(S(C)(=O)=O)cc4s3)CC2=O)cc1 (configuration not stated),-1%,-3%,3%,3
O=C(C[C@H]1C[C@H](C(=O)N2CCCCC2)[C@@]2(CCc3ccccc3)c3[nH]c4cc(-c5ccco5)ccc4c3CCN2C1=O)NCCC1=CCCCC1,10%,2%,?,14
SMILES,SW480 rereplic,uPA surface inh,MCF10A rereplic,Giardia kill
Cc1ccc(NC2=CC(=O)C(=O)c3ccccc32)cc1,5.8µM*,nt,?,-3
CC(C)(C)C(=O)C(Oc1ccc(Cl)cc1)n1ccnc1 (configuration not stated),10%,nt,8%,nt
O=S(=O)(Nc1ccccn1)c1ccc(C(F)(F)F)cc1Cl,21µM*,-1%,?,19
CCN1CCc2c(sc(NC(=O)c3ccc(S(=O)(=O)N(CC)c4ccccc4)cc3)c2C(N)=O)C1,?,-4%,12µM*,-12
O=C(NCC(=O)N(CC1CCCO1)C(C(=O)NC1CCCCC1)c1cccnc1)c1cccs1 (configuration not stated),-1%,7%,-3%,26
Nc1nnc(SCC(=O)c2ccccc2)s1,-5%[9.22 µM],2%,2%,-5
O=C(NC(=S)Nc1nc(-c2ccc(Br)cc2)cs1)c1ccco1,-4%,5%,47%,-8
Cc1c(C(=O)O)[nH]c2c1C(=O)CC(c1ccccc1)C2 (configuration not stated),-1%,0%,6%,-4
CC(C)n1c(=N)c(C(=O)NCCc2ccccc2)cc2c(=O)n3ccccc3nc21,23µM*,-7%,13µM*,7
O=C(O)c1cccc(N2C(=O)c3cccc4c(Cl)ccc(c34)C2=O)c1,?,0%,21µM*,-5
COC(=O)C1=C[C@@H](C(=O)OC)C2C3=C(C(=O)[C@@]2(C)NC(=O)c2ccccc2)[C@H](c2ccccc2)[C@@H]2C(=O)N(c4ccccc4)C(=O)[C@@H]2[C@@H]3C1 (some centres not stated),nt,nt,nt,-11
[O]=[Bi][O]C(=O)[O][Bi]=[O],-3%,nt,0%,nt
COc1ccc(S(=O)(=O)N2CCCCC2)cc1NS(=O)(=O)c1cc(Cl)ccc1Cl,23µM*,2%,-18%,6
Cn1nccc1C(=O)N/N=C/c1c(O)ccc2ccccc12,?,?,16µM*,-15
COc1cc(-c2c(-c3ccsc3)sc3ccccc23)cc(OC)c1OC,-3%,6%,?,-17
COc1ccc(-c2nc(NC(=O)c3ccccc3)sc2-c2ccc([N+](=O)[O-])cc2)cc1,12%,13%,13µM*,-8
COC(=O)Nc1ccc(S(=O)(=O)N2CCCCC2)cc1,-3%,nt,7%,1
COc1ccc(Cl)cc1NC(=S)NCCSc1ccc(C)cc1,-5%,0%,23µM*,4
COc1ccc(C(=O)Oc2c(CN3CCOCC3)cc(Cl)c3cccnc23)cc1OC,-15%,11%,2%,16
Cc1ccc(CNC(=O)C2CC(c3cccc(F)c3)=NO2)cc1 (configuration not stated),-4%,11%,5.8µM*,0
COc1cc2c(cc1OC)C(c1cccs1)N(C(=O)c1cccnc1)CC2 (configuration not stated),5.2µM*,-16%,?,2
Cc1cccc(C2=NN(c3ccccc3)[C@H](CO)[C@H]2c2ccccc2)c1,16µM*,3%,2.3µM*,-13
NNc1nc(C(F)(F)F)nc2ccccc12,-2%,8%,-2%,9
CCOC(=O)N1CCN(S(=O)(=O)N2CCCC(C(=O)NCCc3ccc(OC)c(OC)c3)C2)CC1 (configuration not stated),7%,-3%,?,1
CCn1c(SCC(=O)NC2CC2)nnc1C(C)Oc1ccccc1 (configuration not stated),21µM*,-5%,2%,57
FC(F)(F)c1nnc(-c2ccccc2)nc1N1CCCC1,-3%,1%,-3%,-2
CCC(O)(Cc1ccccn1)Cc1ccccn1,-3%,0%,1%,5
c1ccc(CNc2ncnc3c2ncn3C2CCCCO2)cc1 (configuration not stated),29%,5%,16µM*,-13
CCOC(=O)c1ccc(-c2c(-c3cc(OC)c(OC)c(OC)c3)noc2C)cc1F,2.9µM*,?,1.5µM*,1
